Inconclusive results are not listed. A call without a number means that no potency is given here. Calls of active or inactive are those of the source. The call rests on the fitted dose curve; in most records, active means well fitted curve in the direction sought with a large enough effect; inconclusive means small, poorly fitted or top-dose-only effect, or another doubt; inactive means no such curve, though single readings can be large; an effect the other way counts as inactive or inconclusive.
Tests used:
[1] = P-glycoprotein substrates identified in KB-3-1 adenocarcinoma cell line, qHTS therapeutic library screen (AID 1346986); settings: KB-3-1 parental cells viability, CellTiter-Glo, 72 h; series mostly up to 44.5 µM; further: nearly all actives have a fitted effect of over 60% in size;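 further: potency is for cytotoxicity meaning loss of cell viability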
Outline: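 Using luminescence to quantify ATP, parental and P-gp-overexpressing KB cells were compared after 72 h compound titration. KB-8-5-11 was also run with the P-gp inhibitor tariquidar.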

[2] = P-glycoprotein substrates identified in KB-8-5-11 adenocarcinoma cell line, qHTS therapeutic library screen (AID 1346987); settings: KB-8-5-11 (P-gp overexpressing) viability, CellTiter-Glo, 72 h; series mostly up to 44.5 µM; further: nearly all actives have a fitted effect of over 65% in size
Outline: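 In this qHTS, P-gp-rich KB-8-5-11 cells received library compounds across a concentration range. Viability was quantified by luminescence after 72 h at 37 degree C.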
Potency means the concentration at half of the fitted maximal effect.

| SMILES | Potency [1] | Potency [2] |
| --- | --- | --- |
| Nc1nc(OCc2cc(Br)cs2)c2[nH]cnc2n1 | inactive | inactive |
| O=C(Nc1ccccc1C(=O)Nc1ccc(CCO)cc1)c1ccc([N+](=O)[O-])cc1 | inactive | inactive |
| CCN(CC)C(=O)C(c1ccccc1)N1CCN(c2ccc(NC(=O)c3ccccc3-c3cccnc3)cc2F)CC1 (stereo not given) | inactive | inactive |
| N#Cc1cc(-c2ccnc(Nc3ccc(N4CCOCC4)cc3)n2)ccc1OC1CCOCC1 | 13 µM (active) | 16.4 µM (active) |
| C[C@@H]1O[C@@H](O[C@H]2[C@@H]3C=CO[C@@H](O[C@@H]4O[C@H](CO)[C@@H](O)[C@H](O)[C@H]4O)[C@@H]3[C@@]3(CO)O[C@@H]23)[C@H](O)[C@H](OC(=O)/C=C/c2ccccc2)[C@H]1O | inactive | inactive |
| Nc1nc2c(nc(Br)n2[C@@H]2O[C@@H]3COP(=O)(O)O[C@H]3[C@H]2O)c(=O)[nH]1 | inactive | inactive |
| Fc1ccc(-c2nc(-c3ccccc3F)[nH]c2-c2ccncc2)cc1 | inactive | inactive |
| CCN(Cc1cc(Nc2nc(C)cn3c(-c4cn[nH]c4)cnc23)sn1)C(C)(C)CO | 0.0103 µM (active) | 0.411 µM (active) |
| C=C1CC[C@@H]2[C@](C)(CO)[C@H](O)CC[C@@]2(C)[C@@H]1CC(O)C1=CCOC1=O (stereo not given in full) | inactive | inactive |
| CC(C)C[C@@H](N)C(=O)N[C@H]1C(=O)N[C@@H](CC(N)=O)C(=O)N[C@H]2C(=O)N[C@H]3C(=O)N[C@H](C(=O)N[C@H](C(=O)O)c4cc(O)cc(O)c4-c4cc3ccc4O)[C@H](O)c3ccc(c(Cl)c3)Oc3cc2cc(c3O[C@@H]2O[C@H](CO)[C@@H](O)[C@H](O)[C@H]2O[C@H]2C[C@](C)(N)[C@H](O)[C@H](C)O2)Oc2ccc(cc2Cl)[C@H]1O | inactive | inactive |

Source: PubChem BioAssay (NCATS)
